TDP1 cell noCPT = qHTS for Inhibitors of human tyrosyl-DNA phosphodiesterase 1 (TDP1): qHTS in cells in absence of CPT | DT40 Tdp1-/- hTDP1 cells, no CPT, ATP luminescence, 48 h | AID 686978, 2013 | 15% of 420,000 active | Potency, µM (highest dose often 46.2 µM), for inactives: at the highest dose activity change, negative = growth inhibition, most hits filed as inhibitors; also: potency is read from the fitted curve at half-maximal effect; nearly all actives have a fitted effect of over 55% in size
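Chicken DT40 Tdp1-/- cells complemented with human TDP1, screened without camptothecin (DMSO vehicle only), 400 cells/well. Compounds pin-transferred, cells incubated at 37 °C for at least 48 hr. Growth read as ATP-dependent luminescence (CellTiter-Glo, 30 min at RT).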
12-LOX inh = Primary qHTS assay for inhibitors of human arachidonate 12S-lipoxygenase (ALOX12): Round 2 | purified 12hLO, xylenol orange hydroperoxide absorbance | 1.1% of 580,000 active | Potency, µM (doses to about 108 µM), for inactives: top-dose activity change, negative = inhibition, usual class: inhibitors | AID 1671190, 2021 | Polyunsaturated fatty acid lipoxygenase ALOX12 (Homo sapiens), P18054; also: potency is read from the fitted curve at half-maximal effect
Target sequence (P18054 whole entry, looked up): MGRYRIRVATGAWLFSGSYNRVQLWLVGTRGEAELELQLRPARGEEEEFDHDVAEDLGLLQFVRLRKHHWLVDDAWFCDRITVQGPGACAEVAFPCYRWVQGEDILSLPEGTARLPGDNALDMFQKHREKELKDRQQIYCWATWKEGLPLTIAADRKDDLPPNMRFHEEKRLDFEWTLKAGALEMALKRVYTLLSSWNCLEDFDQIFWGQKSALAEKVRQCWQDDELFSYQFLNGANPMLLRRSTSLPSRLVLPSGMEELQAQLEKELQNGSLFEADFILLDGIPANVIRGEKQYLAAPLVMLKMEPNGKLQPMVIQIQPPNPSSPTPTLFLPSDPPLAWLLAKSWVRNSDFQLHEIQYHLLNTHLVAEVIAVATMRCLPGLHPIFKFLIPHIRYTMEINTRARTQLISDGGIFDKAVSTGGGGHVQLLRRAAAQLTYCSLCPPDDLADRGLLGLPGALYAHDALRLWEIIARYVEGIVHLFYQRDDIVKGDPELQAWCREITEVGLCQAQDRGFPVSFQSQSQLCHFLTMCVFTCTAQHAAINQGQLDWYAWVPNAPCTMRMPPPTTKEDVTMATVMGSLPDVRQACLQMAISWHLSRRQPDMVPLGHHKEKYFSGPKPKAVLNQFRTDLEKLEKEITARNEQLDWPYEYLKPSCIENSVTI
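Purified human 12hLO (150 nM final) in 25 mM Hepes, 0.01% Triton X-100, pH 7.0 was preincubated 15 min at room temperature with compound. Then 40 uM arachidonic acid was added, 30 min. Hydroperoxide was read by Fe-XO absorbance ratio 573/405 nm.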
DT40 TDP1 CPT = qHTS for Inhibitors of human tyrosyl-DNA phosphodiesterase 1 (TDP1): qHTS in cells in presence of CPT. chicken DT40 Tdp1-/-;hTDP1 cells + 20 nM CPT, ATP luminescence, 48 h. Potency, µM (top dose mostly 46.2 µM), inactives show at the top dose activity change, negative = growth inhibition, actives largely listed as inhibitors. 12% of 420,000 active. AID 686979, 2013; also: potency is read from the fitted curve at half-maximal effect; nearly all actives have a fitted effect of over 55% in size
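Chicken DT40 Tdp1-/- cells stably complemented with human TDP1 were seeded at 400 cells/well in medium containing 20 nM camptothecin, exposed to pin-transferred compounds, and grown at 37 °C for at least 48 hr. Viability was read as ATP luminescence.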
IL1B secr inh = qHTS for Inhibitors of Inflammasome Signaling: IL-1-beta AlphaLISA Primary Screen; THP-1 LPS/ATP IL-1B secretion, AlphaLISA, 16 h; active compounds read low; 4.7% of 360,000 active; activity change, % at 57.5 µM; AID 743279, 2014; in the data active = activity change below about -50%; inconclusive = mostly about -30% to -49%
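THP-1 cells pretreated 1 hr with compounds (up to 57.5 uM final), then stimulated with LPS (250 ng/mL final) plus ATP (1.25 mM final); secreted IL-1B measured by AlphaLISA after 16 hr, decreased signal indicating inhibition.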
HT1080 IDH1KD tx = qHTS for induction of synthetic lethality in tumor cells producing 2HG: qHTS for the HT-1080-IDH1KD cell line | HT-1080 IDH1 knockdown viability, ATP luminescence, 48 h | Potency, µM (doses to about 46.1 µM), inactives show at the top dose activity, negative = toxicity, most hits filed as cytotoxic | 2% of 360,000 active;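 also: potency is read from the fitted curve at half-maximal effect; 0% = DMSO wells and -100% = cell-free medium wells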
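Using the IDH1-knockdown HT-1080 line run in the same batch and compound series as the NT line, viability after 48 h at 37 °C was determined by CellTiter-Glo luminescence and expressed as % activity.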
HT1080-NT tox = qHTS for induction of synthetic lethality in tumor cells producing 2HG: qHTS for the HT-1080-NT fibrosarcoma cell line | 1.6% of 360,000 active | Potency, µM (series often up to 46.1 µM), for the others: at the highest dose activity, negative = less viability, hits mostly cytotoxic | HT-1080-NT fibrosarcoma viability, CellTiter-Glo ATP luminescence, 48 h;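 also: NT is the 2HG producing partner of a matched IDH1 knockdown line; potency is read from the fitted curve at half-maximal effect; 0% = DMSO-treated cells and -100% = media-only wells without cells; nearly all actives have a fitted effect of over 55% in size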
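HT-1080-NT fibrosarcoma cells (2HG-overproducing), 750 cells/well in RPMI with 5% FBS, dosed after 2 h and incubated 48 h at 37C. CellTiter-Glo luminescence normalized to DMSO and no-cell wells; concentration-response curves fitted and classed.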
Active calls of the source: *; ? = inconclusive; / = no result given; [ ] = dose if it differs, or a comment. This is one part of a sample in which hits are shown more often than they occur. Unless noted, calls follow the shape of the dose curve; as a rule, active = well fitted curve in the direction sought with a large enough effect; inconclusive = small, poorly fitted or top-dose-only effect, or another doubt; inactive = no such curve, though single readings can be large; an effect the other way counts as inactive or inconclusive. Unless noted, % is scaled to controls: 0 for no effect and ±100 for the full control effect.

SMILES	TDP1 cell noCPT	12-LOX inh	DT40 TDP1 CPT	IL1B secr inh	HT1080 IDH1KD tx	HT1080-NT tox
Cc1ccccc1N(C)C1CN(C(=O)c2ccc3c(c2)OCO3)C1	/	1%[6.33 µM]	/	/	/	/
c1ccc(N2CCN(c3ncnc4nc[nH]c34)CC2)cc1	/	41%	/	/	/	/
Cc1cc(Br)ccc1SCC(=O)OCC(=O)NC12CC3CC(CC(C3)C1)C2	/	0%	/	/	/	/
CCN(CC)CC1CN(N=Cc2ccc([N+](=O)[O-])o2)C(=O)O1 (stereo unspecified)	16µM*	12%	15µM*	8	-17%	-20%
CC(=O)Nn1cnc2c(c1=O)C1(CCCC1)Cc1ccccc1-2	0%	0%	-1%	16	?	2%
COc1cccc(C2CC(c3cccc(NS(C)(=O)=O)c3)=NN2C(=O)c2ccccc2)c1OC (stereo unspecified)	21µM*	-26%	23µM*	-2	-4%	1%
OC(c1ccccc1)(c1ccccc1)C1CCN(Cc2cccc(OCc3ccccc3)c2)CC1	/	-91%	/	/	/	/
O=C(c1cc(-c2ccccc2)n[nH]1)N1CCC2(CC1)CC(OCC1CC1)CCO2 (stereo unspecified)	/	20%	/	/	/	/
O=C(CSc1ncc(-c2ccc(F)cc2)o1)Nc1ccccc1C(F)(F)F	/	-5%	/	/	/	/
CCCCCCC1COC(c2ccc(O)cc2)OC1 (stereo unspecified)	/	-3%	/	/	/	/
CC(=O)Nc1ccc(Nc2nc3ccccc3nc2NS(=O)(=O)c2ccc(Cl)c([N+](=O)[O-])c2)cc1	5.8µM*	?	7.3µM*	-108*	7%	-1%
C=C(C)CNC(=S)NN=C1c2ccccc2-c2ccccc21	?	/	?	-22	-24%	0%
COc1ccc(C(=O)N(Cc2ccc(N(C)C)cc2)Cc2ccco2)cc1Cl	15µM*	0%	16µM*	/	/	/
S=c1[nH]nc(-c2ccccc2)n1/N=C/c1ccc(Cl)cc1	-25%	22µM*	-28%	-7	-5%	3%
CSc1ccccc1C(=O)NCCC1=CCCCC1	/	-6%	/	/	/	/
Cc1cc(NCc2cccnc2)n2nc(C(F)(F)F)c(-c3ccccc3Cl)c2n1	/	17%	/	/	/	/
Cc1ccc(-c2noc(CCCc3nc(-c4cccnc4)no3)n2)nn1	/	13%	/	/	/	/
CN(NC(=O)C(C)(C)C)c1nc(-c2ccccc2)nnc1C(F)(F)F	-29%	-8%	?	15	-2%	2%
CCOC(=O)c1ccc(NC(=S)N(CCCN2CCCCCC2)Cc2ccco2)cc1	?	-10%	?	-66*	?	?
Cc1ccnc(Nc2nc(-c3ccc(O)c(O)c3)cs2)c1	3.3µM*	0%	2.1µM*	-60*	?	-25%
O=C1c2ccccc2C(=O)N1OS(=O)(=O)c1ccc(F)cc1	2.1µM*	?	2.6µM*	-5	-6%	-4%
Cc1ccc(C)c(-n2nnnc2Sc2nc([N+](=O)[O-])nn2C)c1	?	-2%	?	11	-1%	-1%
CCc1nc2c(OCc3ccc(OC)cc3)cccn2c1N(C)C(=O)c1ccc(OC)cc1	?	-24%	?	-16	-13%	-3%
Cc1cc(S(=O)(=O)N2CC(C(=O)NC3CCCCC3)C3(CCOCC3)C2)ccc1F (stereo unspecified)	/	3%	/	/	/	/
Cc1ccc(S(=O)(=O)Nc2ccc(-n3cnnn3)cc2)c(C)c1	?	?	?	15	0%	0%
SMILES	TDP1 cell noCPT	12-LOX inh	DT40 TDP1 CPT	IL1B secr inh	HT1080 IDH1KD tx	HT1080-NT tox
CC(C)C(=O)Nc1cccc(COc2ccc(CN(Cc3ccccc3)C(=O)OC(C)(C)C)cc2)c1	16µM*	-8%	?	-6	-15%	-7%
O=C(N[C@H]1[C@H](O)[C@H](O)C[C@@H]1c1cccnc1)c1ccccc1	/	19%[176 µM]	/	/	/	/
COc1ccc(OC)c(/C=C/c2cc3ccccc3cn2)c1	5µM*	/	5µM*	/	/	/
CN(CC(=O)N1CCN(CC(=O)NC(C)(C)C)CC1)c1nc(C(F)(F)F)nc2ccccc12	/	8%	/	/	/	/
CC(=O)Nc1ccc(NC(=O)COc2ccc3c(=O)c(-c4ccccc4)c(C)oc3c2)cc1	/	3%	/	/	/	/
CC(=O)/C=C/c1ccccc1Oc1c(F)c(F)nc(F)c1F	26µM*	-3%	?	-27	?	?
CC(C)(C)c1ccc(Cn2cnc(-c3ccc([N+](=O)[O-])cc3)c2)cc1	23µM*	-18%	23µM*	?	-12%	-15%
O=C(Nc1cccc(C(F)(F)F)c1)C1CCN(c2nnc(-n3cccc3)s2)CC1	21µM*	-23%	?	/	/	/
COc1ccc(-c2noc(-c3cc(C(C)C)[nH]n3)n2)cc1	18µM*	0%	21µM*	/	/	/
O=C(NC1CCCN(c2cc(-c3ccc(F)cc3)[nH]n2)C1)c1ccc2ncccc2c1 (stereo unspecified)	/	22%	/	/	/	/
Cc1ccc(-c2csc(NC(=O)CN3CCOCC3)n2)cc1C	16µM*	/	?	1	-3%	-6%
CC(C)Oc1cccc(-c2cc(C(=O)N3CCN(S(C)(=O)=O)CC3)c3ccccc3n2)c1	10µM*	0%	?	11	1%	-6%
C[C@@H]1[C@H]2CCCC[C@H]2CN(C(=O)OC(C)(C)C)[C@@H]1c1cn(Cc2ccccc2)c2ccc(F)cc12	16µM*	2%	?	9	-5%	10%
O=C(Nc1cccc(C(F)(F)F)c1)C1CCN(S(=O)(=O)c2cccc3nsnc23)CC1	23µM*	-22%	23µM*	/	/	/
CC(C)NC(=O)c1ccc2c(c1)N(Cc1cccc(Cl)c1)C(=O)c1ccccc1S2=O (stereo unspecified)	?	?	21µM*	/	/	/
O=C(CC1CCCCC1)NCc1cccnc1	/	33%	/	/	/	/
O=C(NCc1ccccc1)C(c1cccc2ccccc12)n1c(=O)c(-c2ccco2)nc2ccccc21 (stereo unspecified)	?	?	?	-5	-2%	-3%
COc1ccc(S(=O)(=O)Nc2ccc3c(c2)OCCO3)cc1Cl	?	0%	23µM*	9	-24%	-12%
COc1cc(OC)c2c(=O)cc(-c3ccccc3)oc2c1	?	?	21µM*	-23	0%	-4%
CCOc1cccc(CNCCO)c1OCc1ccc(Cl)cc1Cl	16µM*	-14%	16µM*	0	-25%	-4%
COc1cnc(-c2ccccn2)nc1Oc1ccc(Cl)cc1	1.5µM*	2%	1.6µM*	-25	-12%	-5%

Compound activity: PubChem, National Center for Advancing Translational Sciences (NCATS)
